MARV entry inh: Marburg virus entry inhibition. 300,000 tested, 1.8% active. AID 540276. Marburg virus pseudotyped entry inhibition, cell reporter. Potency, µM (highest dose often 37.8 µM), actives largely listed as inhibitors; calls by dose curve; tested in HEK293 cells
HCMV inh: inhibitors of human cytomegalovirus; HFF cells, HCMV-luciferase reporter, 72 h; stronger effect = lower value; activity change, negative = inhibition, % at 57.5 µM; 410,000 tested, 4.5% active; AID 1259415; in the data active = activity change below about -60%; inconclusive = no clear call, values can overlap the other calls; inactive = above about -39%
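Steps: HFFs plated, 16 h 37C; compounds added; HCMV-luciferase added to MOI 1 PFU/cell; 72 h 37C; OneGlo reagent, 5 min room temperature; luminescence read, normalized to controls.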
Pf growth 96h: inhibits malaria parasite growth, 96 h; P. falciparum luciferase reporter growth, 96 h; Potency, µM (doses to about 28.7 µM), hits mostly inhibitors; 320,000 tested, 6.9% active
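Compounds incubated with erythrocytes infected by luciferase-expressing P. falciparum (2% hematocrit, 0.05% parasitemia final) for 96 hours, 37 C in 5% CO2. Growth inhibition scored as decreased luciferase luminescence.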
Lassa entry inh: Lassa virus entry inhibition. Lassa virus pseudotype entry inhibition, cell reporter. Potency, µM (series often up to 37.9 µM), usual class: inhibitors. 300,000 tested, 1.2% active; calls by dose curve; tested in HEK293 cells; note: nearly all actives have a fitted effect of over 50% in size
Pf growth 48h: inhibits P. falciparum growth in the first generation, 48 h; 310,000 tested, 5.9% active; AID 504832; P. falciparum luciferase growth in erythrocytes, 48 h; Potency, µM (highest dose often 28.7 µM), usual class: inhibitors
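In quantitative HTS format, infected erythrocytes bearing luciferase-reporter parasites were treated for a single generation at 37 C. Luminescence after adding detection reagent served as the growth measure.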
HCV inh: inhibitors of hepatitis C virus infection; Huh7.5.1 HCVcc-Cre infection, luciferase reporter, 44 h; Potency, µM (top dose mostly 41.8 µM), usual class: inhibitors; 340,000 tested, 3.4% active; AID 651820
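Luciferase read-out (15 sec integration) after a 15 min room-temperature substrate step quantifies HCVcc-Cre infection. Cells, 1,000 per well, had compound added 4 h post-plating, then virus at ~0.5 moi, and were cultured 44 h.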
A number is an active result; - = inactive; ? = inconclusive; . = not tested or not shown; ! = a repeat was not active; [ ] = another dose, or the depositor's remark. Most compounds without a hit are left out; they make up all but 14% or so of the library. Unless noted, calls come from the whole dose curve; as a rule, active = well fitted inhibition curve with a large enough effect; inconclusive = small, poorly fitted or top-dose-only effect, or another doubt; inactive = no such curve, though single readings can be large or run the other way.

SMILES	MARV entry inh	HCMV inh	Pf growth 96h	Lassa entry inh	Pf growth 48h	HCV inh
Cn1c(N)c(C(=O)COC(=O)c2cc(-c3ccco3)nc3ccccc23)c(=O)n(C)c1=O	-	-	?	-	?	?
Cc1ccc2ccc[n+](Cc3ccccc3)c2c1	.	-82	0.52µM	.	0.41µM	?
CCC(CO)Oc1cc(NCc2ccccc2C(F)(F)F)c2ncn(C(C)C)c2c1 (stereo unspecified)	.	-	.	.	.	1.3µM
COc1ccc(Cn2c(SCC(=O)Nc3ccc(OC)cc3)nc3ccccc32)cc1	.	-	.	?	.	.
COc1ccc2[nH]c(=O)c(CN(CC3CCCO3)S(=O)(=O)c3ccccc3)cc2c1 (stereo unspecified)	?	-	1.65µM	.	-	?
Cc1ccc(CNC(=O)CN2CCN(Cc3ccc(C)cc3)C2=O)cc1	?	-	2.9µM	?	.	-
COc1cccc(NC(=O)CCc2nc(-c3ccc(C(C)(C)C)cc3)no2)c1	?	-82	.	?	.	.
CCOc1ccccc1NC(=O)c1cc(CC(C)C)oc1C	-	?	-	-	10µM	-
O=C(CC1Sc2ccccc2NC1=O)Nc1cccc(-c2nnc3n2CCCCC3)c1 (stereo unspecified)	-	-	13µM	-	9.3µM	-
CCCCNC(=O)C1CCN(c2nc3ccc(C)cc3[nH]2)CC1	.	-	.	-	.	.
COc1ccc(CCNC(=O)c2ccc3c(c2)CCN3S(C)(=O)=O)cc1OC	-	-	.	-	.	.
O=C(NCCc1ccc(Cl)cc1)c1ccc(CS(=O)Cc2cccc(Cl)c2)o1 (stereo unspecified)	.	-64.1	.	-	.	.
CCn1c(=O)c2cc(C(=O)N(C)CC(OC)OC)sc2c2ccccc21	.	-	-	.	?	11.2µM
CC(C)c1ccc(NC(=O)CS(=O)(=O)c2cccc3nsnc23)cc1	.	-	.	-	.	.
O=C(NCc1ccco1)C1CCCCC1	-	?	?	-	-	-
Cc1cccc(C)c1NC(=O)CSc1nnc(Cc2ccccc2)o1	-	-	12µM	-	-	-
CC(=O)Nc1nonc1-c1nc2ccccc2n1CCC(C)C	?	?	?	-	-	?
C[C@H]1[C@H](N=[N+]=[N-])[C@H](O)CCO[C@@H]1c1ccccc1	-	.	.	.	.	.
COC(=O)Cc1nnn2c1CC(OC)c1cc(Br)ccc1-2 (stereo unspecified)	.	-	.	.	.	.
CC(=O)NC(c1ccccc1)c1nc(/C=C/c2ccccc2)cs1 (stereo unspecified)	.	-	.	.	.	.
COc1cccc(-c2cc(N3CCN(C(=O)c4ccoc4)CC3)n3nc(-c4cccc(Cl)c4)cc3n2)c1	.	-94	.	.	.	.
COc1ccc(-c2noc(CCC(=O)NCCc3cccc(C)c3)n2)cc1	-	-	-	?	-	8.9µM
Cc1ccc(C(C)(C)C)cc1S(=O)(=O)N1CC(=O)Nc2ccccc21	10µM	-	-	?	-	?
O=C(Nn1cc(C(=O)Nc2ccccc2F)c2ccccc2c1=O)c1cnccn1	?	-	?	-	4.1µM	-
COc1ccc(NC(=O)C2=C(C)Nc3ncnn3C2c2sccc2C)cc1 (stereo unspecified)	.	-	.	-	.	.
SMILES	MARV entry inh	HCMV inh	Pf growth 96h	Lassa entry inh	Pf growth 48h	HCV inh
COc1cccc(/C=C2\SC(=S)N(CCCC(=O)N3CCCCC3CCO)C2=O)c1 (stereo unspecified)	.	-110	3.7µM	.	?	?
CC(C)N(Cc1ccccc1)C(=O)/C=C/c1ccccc1[N+](=O)[O-]	?	-	-	?	10.4µM	?
CCN(C(=O)C1CCN(c2nc(-c3ccc(OC)cc3)no2)CC1)c1ccccc1	.	-	?	.	?	10µM
Cc1noc(C)c1S(=O)(=O)N1CCCC(C(=O)N2CCN(C3CCCCC3)CC2)C1 (stereo unspecified)	-	-	-	.	-	-
COc1ccc(S(=O)(=O)N2CCN(CC(=O)c3ccc(O)c(O)c3)CC2)cc1	.	-	14.7µM	.	-	-
CCN1C(=NCc2ccccc2)NC(c2cccc(C(F)(F)F)c2)C(C(=O)OC)=C1C (stereo unspecified)	-	.	.	.	.	.
Nc1c(Cl)cc(C2=NCCn3c2c2ccc([N+](=O)[O-])cc2[n+]3[O-])cc1Cl	.	?	?	.	13µM	10µM
Cc1ccc(C(=O)Nc2ccc3c(c2)OCCO3)c(C)c1	1.3µM	?	-	?	-	-
CC(=O)N(C1=C(Cl)C(=O)c2ccccc2C1=O)C1CCCCC1	?	-103	?	13µM	?	7.9µM
Cc1cccn2c(=O)c3cc(S(=O)(=O)c4ccc(F)cc4)c(=N)n(Cc4ccco4)c3nc12	?	-	14.7µM	?	10.4µM	2.82µM
O=C(NCCCn1ccnc1)C1c2ccccc2Oc2ccccc21	-	-	10.4µM	-	-	-
O=S1(=O)CC(N2CCSCC2)CN1Cc1cn(Cc2ccc(C(F)(F)F)cc2)nn1 (stereo unspecified)	.	-	.	.	.	.
Cc1cc2cc(C#N)c(NCCNC(=S)NCCCN3CCOCC3)nc2cc1C	-	-	-	-	13.1µM	?
CCOc1ccccc1NC(=O)c1ccc(OCC)c([N+](=O)[O-])c1	-	-65	-	-	-	-
O=c1[nH]c(Sc2ccc([N+](=O)[O-])cc2[N+](=O)[O-])nc2ccccc12	.	-	.	.	.	?
Cc1ccc(-n2nc3c(=O)n(CC(=O)NCCc4ccco4)nc(C)c3c2C)cc1	.	-	8.3µM	.	-	-
Cc1nc(NC(=O)c2ccccc2)sc1-c1csc(Nc2cccc(F)c2)n1	.	.	4.7µM	.	?	.
CC(=O)c1cccc(NC(=O)NCCc2c[nH]c3ccccc23)c1	-	-82	-	-	-	-
Nc1[nH]nc2nc3ccccc3cc12	?	-	-	-	-	-
Cc1ccc(Nc2nc(N/N=C\c3ccc4c(c3)OCO4)nc(N3CCOCC3)n2)cc1	?	?	?	?	10.4µM	11.2µM
CCCCCn1nc(C(=O)N2CCc3ccccc32)c2ccccc2c1=O	.	-	?	.	10µM	?
O=C(CN1CC[n+]2c(-c3ccccc3)csc21)c1ccc(Br)cc1	.	-	?	.	7.4µM	?
CCCCNC(=O)C1(C)CCN1C(=O)c1cccc(OC(F)(F)F)c1 (stereo unspecified)	.	-	.	.	.	.
CCOC(=O)c1sc(NC(=O)CSc2nnc(Cc3ccccc3)o2)c(C(=O)OCC)c1C	?	-	?	-	.	6.3µM
C=CCn1c(SCC(=O)c2[nH]c(C)c(C(=O)OCC)c2C)nc2scc(-c3ccc(OC)c(OC)c3)c2c1=O	?	-100.0	?	-	?	?
O=C(NC1CCc2ccccc21)C1=CN2CCN(Cc3ccccc3)C(=O)N=C2O1 (stereo unspecified)	.	-	.	.	.	.
CCn1nc(CC(=O)O)c2ccccc2c1=O	-	-	-	-	-	-
O=C(NCc1ccccc1)c1cccn(Cc2ccccc2)c1=O	.	.	-	.	-[0.00184 µM]	-
CCCCN(C=O)c1c(CC)nc2ccc(C(=O)NCCOc3ccc(OC)cc3)cn12	.	-	.	.	.	.
Cc1cccc(-n2c(Cc3ccccc3)nnc2SCc2nc(-c3cccs3)no2)c1	-	-	.	-	.	.

Assay outcomes as filed in PubChem BioAssay.
